# This is part of a sample that, as a whole, favours compounds with a hit. Of some 83,000 tested, about 20% had one in any assay.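 Single-concentration screen, 48 h exposure, 96-well plates. Endpoint: percent growth. Below 10 = active.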 Unmarked numbers belong to inactive results. Calls of active or inactive are those of the source.
# Key:
# Assay in all cases: NCI-60 one-dose screen, 48 h (100 = growth as untreated, 0 = no growth, -100 = all killed)
# Details in all cases: 10 µM unless noted
# [1] = test system: SK-MEL-2 melanoma
# [2] = test system: EKVX NSCLC
# [3] = test system: SN12C renal
# [4] = test system: TK-10 renal
# [5] = test system: ACHN renal
# [6] = test system: CAKI-1 renal
# [7] = test system: A498 renal
# [8] = test system: CCRF-CEM leukemia
# [9] = test system: MOLT-4 leukemia
# [10] = test system: UO-31 renal
SMILES,growth [1],growth [2],growth [3],growth [4],growth [5],growth [6],growth [7],growth [8],growth [9],growth [10]
CCCCCn1cnc2c(=S)nc[nH]c21,121%,108%,117%,116%,109%,115%,107%,97.1%,104%,
Oc1cccc(Nc2nccc(-c3ccc4ccccc4c3)n2)c1,14.5%,50.5%,33.8%,62%,37.6%,24%,71.2%,6.6% (active),23.5%,
CC(=O)Nc1ccc2c(c1)c(NC(C)=O)nn2C(=O)Nc1ccc(Cc2ccccc2)cc1,12.9%,71.3%,82.9%,85%,65.8%,49.2%,90.6%,89.8%,93.6%,
CCN(CC)CC(C)Nc1ccc([N+](=O)[O-])c2sc3ccccc3c(=O)c12 (centres undefined),26.8%,34.5%,37.2%,49.5%,7.58% (active),18.1%,29.8%,15.2%,-24% (active),
CCC(c1ccccc1)C(CC)c1ccc(O)c(O)c1 (centres undefined),94.3%,107%,91.9%,,95.9%,101%,110%,,73.8%,74.2%
O=C(O)c1ccccc1Nc1cccc(S(F)(F)(F)(F)F)c1,83.6%,99.3%,96.4%,87.8%,98.4%,94.6%,95.1%,98.4%,88.1%,
Clc1ccc(-c2nnc(COc3ccccc3Cl)o2)cc1,99.1%,86.9%,97.8%,,22.7%,84.3%,98.7%,92%,90.5%,77.5%
CC(C)(C)n1cc(-c2ccnc(NCCCNS(=O)(=O)c3cccc4ccccc34)c2)c(-c2cccc(O)c2)n1,30.1%,42.3%,36.7%,,36.7%,40.4%,48%,22.1%,7.2% (active),44.8%
Cc1ccc(SCN2CCN(c3cccc(Cl)c3)CC2)cc1,102%,90.2%,75.6%,97.7%,104%,70.7%,85.5%,38.7%,83.4%,
O=C(NCc1cccc(C(F)(F)F)c1)[C@H](CCC(=O)N1CCN(C2CCCCC2)CC1)N1C(=O)[C@@H](N2C(=O)OC[C@@H]2c2ccccc2)[C@H]1/C(Cl)=C/c1ccccc1,34.8%,53.8%,37.1%,40.8%,58.4%,62.4%,46.9%,33.9%,21.4%,
CCN(CC)CCCNc1cc(OC)cc2nc3cc(Cl)ccc3nc12,3.9% (active),0.555% (active),13.1%,-15.5% (active),3.95% (active),-78.7% (active),14.3%,19.9%,-26.2% (active),
O=C(/C=C\c1ccc2ccccc2n1)c1cc(Cl)ccc1O,-9.71% (active),85.9%,110%,,89.5%,44.9%,113%,,54.2%,65.2%
O=C1C=CC(Nc2ccccc2[N+](=O)[O-])C1Nc1ccccc1[N+](=O)[O-] (centres undefined),67.9%,-97.1% (active),36.9%,-45.3% (active),-96% (active),-24.3% (active),96.8%,10.5%,29.4%,
O=C(CNC1C2CC3CC(C2)CC1C3)Sc1nnc2sc3ccccc3n12 (centres undefined),108%,93%,101%,127%,100%,76.4%,107%,86.1%,,
CCCCCCCCCCCCCC(=O)C(C)N (centres undefined),72.5%,5.65% (active),5.02% (active),48.5%,39.2%,77.6%,11.3%,60.2%,46.8%,
COC1/C=C\OC2(C)Oc3c(C)c(O)c4c(O)c(c(CN(C)CCO)c(O)c4c3C2=O)NC(=O)/C(C)=C\C=C/C(C)C(O)C(C)C(O)C(C)C(OC(C)=O)C1C (centres undefined),105%,95.1%,105%,114%,103%,68.5%,115%,98.3%,112%,
CCN(CC)CC(C)(C)C(=O)/C=C/c1ccccc1,99.9%,26.7%,41.1%,91.5%,43.1%,49.7%,68.4%,9.36% (active),19.1%,
O=[N+]([O-])c1cccc(-c2nc3sccn3c2-c2ccnc(NCCCNS(=O)(=O)c3ccc(F)cc3)n2)c1,-15.9% (active),18.3%,10.6%,,5.38% (active),9.79% (active),29.7%,1.95% (active),-18.2% (active),-26.8% (active)
CCN(CC)CCCCNc1ccc(NCCCCN(CC)CC)c2c1C(=O)c1ccccc1C2=O,105%,100%,84.1%,57.8%,88.4%,81.5%,110%,78.6%,62.9%,
C=CCSc1nnc(-c2ccc(C(C)(C)C)cc2)n1-c1cccc(C(F)(F)F)c1,46.7%,22.2%,29.4%,51.1%,36.3%,32.3%,84.7%,24.2%,21.8%,
COc1ccc2nc(NC(=O)c3cccnc3Nc3cc(OC)c(OC)c(OC)c3)sc2c1,48%,36.3%,18.5%,,58%,5.14% (active),-64.4% (active),48.6%,56.7%,
CC(=O)OCC(=O)C1CCC=CC1OC(C)=O (centres undefined),88.3%,,99.4%,110%,100%,93.4%,110%,99.7%,95.9%,66.4%
CCCCN(CCCC)CCC(C)(O)c1cc2ccccc2c2ccccc12 (centres undefined),122%,103%,,104%,96.9%,87.9%,83.1%,42.4%,37.5%,50.9%
CCCCN(CC)CCCCCCCCCCN1CCCc2cc(OC)ccc21,92.8%,34.5%,,87.8%,76.7%,6.91% (active),75.9%,7.28% (active),-19.6% (active),24.4%
O=[N+]([O-])c1cccc(C2CC(c3ccccc3)=Nc3ccccc3S2)c1 (centres undefined),95.4%,,95.5%,124%,90.9%,91.6%,96.3%,22.6%,64.2%,59.7%
CN1CCCCC1CCN1c2ccccc2Sc2ccc(Cl)cc21 (centres undefined),71.2%,,71.8%,69.3%,58.2%,59.9%,74.9%,39.3%,41%,30.1%
CC/C(=C(\c1ccccc1)c1ccc(OCCNC)cc1)c1ccccc1,-90.5% (active),-69.2% (active),-90.5% (active),,-95% (active),-68.2% (active),-62.2% (active),0.764% (active),27.1%,
O=C1c2cc3c(cc2-c2c1c1cc(F)c(F)cc1c(=O)n2C[C@H](O)CO)OCO3,-26% (active),14.7%,-12.6% (active),-27.6% (active),-61.5% (active),,-79.4% (active),-10.9% (active),-26% (active),
CC/C=C\C[C@H](O)C/C=C1/C(=O)C=C[C@@H]1C/C=C\CCCC(=O)OC(C)C,-21.3% (active),15.9%,-16.3% (active),,-79.1% (active),9.27% (active),77.7%,-28.8% (active),-24.5% (active),

# Reference: PubChem BioAssay (NCI)
